Inconclusive results are not listed. Where a structure was tested more than once in an assay, its records may differ in their call. Calls of active or inactive are those of the source. Unless noted, calls come from the whole dose curve; as a rule, active = well fitted curve in the direction sought with a large enough effect in the repeat runs; inconclusive = weak or mixed curves; inactive = no such curve, though single readings can be large; an effect the other way counts as inactive or inconclusive.

The nature of assay [1]: qHTS assay to identify small molecule agonists of the NFkB signaling pathway - cell viability counter screen (AID 1159515; calls by dose curve; note: nearly all actives have a fitted effect of over 55% in size). The gist of the method: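 Counter screen run alongside the NFkB-bla agonist assay: ME-180 reporter cells exposed to compounds for 5 hr, then lysed with CellTiter-Glo in the same wells. Luminescence, read after 30 min, reflects viable cells.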
For orientation: Quantitative high-throughput screening tests each substance at several concentrations.

Assay [2] is described as follows: qHTS assay to identify small molecule agonists of the endoplasmic reticulum stress response signaling pathway (AID 1159516; active = well fitted activation curve with a large enough effect in the signal ratio in the repeat runs, not every such curve was filed as active; the % refers to the signal ratio). In short, it runs like this: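 For this screen, HeLa cells stably carrying beta-lactamase under the ER stress response element received test compounds, positive controls or DMSO for 5 hr at 37 C; B/G FRET substrate was then added and dual-wavelength emission recorded.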

The nature of assay [3]: qHTS assay to identify small molecule agonists of the endoplasmic reticulum stress response signaling pathway - cell viability counter screen (AID 1159517; calls by dose curve; note: nearly all actives have a fitted effect of over 50% in size). The gist of the method:
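ESRE-bla HeLa cells (1,500/well) were plated overnight at 37 C and exposed to compounds for 5 hr. After the 2 hr beta-lactamase substrate read, CellTiter-Glo went into the same wells, and luminescence was read after 30 min at room temperature.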

Assay [4] in a line: qHTS assay to identify small molecule antagonists of the retinoid-related orphan receptor gamma (ROR-gamma) signaling pathway - cell viability counter screen (AID 1159520). Note: nearly all actives have a fitted effect of over 50% in size. In short, it runs like this: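 Cytotoxicity was read from cellular ATP (CellTiter-Glo luminescence) after 16 hr at 37 C with 1 uM doxycycline induction. The inducer was added 2 hr after compound transfer to Tet-on ROR gamma CHO cells.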

A short description of assay [5]: qHTS assay to identify small molecule agonists of the AP-1 signaling pathway - cell viability counter screen (AID 1159525; calls by dose curve; note: nearly all actives have a fitted effect of over 55% in size). In short, it runs like this: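 Intracellular ATP by Cell Titer Glo luminescence (30 min, RT) in the same ME-180 AP-1-bla wells after the 5 h compound exposure at 37 °C. Normalised to tetra n-octyl ammonium bromide and DMSO controls.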
A short description of assay [6]: qHTS assay to identify small molecule agonists of the AP-1 signaling pathway (AID 1159526; calls by dose curve).
The target of assay [7] is Retinoic acid receptor RXR-alpha (Homo sapiens) (UniProt P19793). As to the kind of experiment: qHTS assay to identify small molecule agonists of the RXR signaling pathway (AID 1159527; calls by dose curve; note: nearly all actives have a fitted effect of over 35% in size; note: potency is the fitted concentration of half-maximal effect). The gist of the method:
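16 hr incubation of compound-treated RXR-alpha-UAS-bla HEK 293T cells (2% charcoal-stripped FBS, 37 C) preceded a 2 hr room-temperature LiveBLAzer FRET substrate step and blue/green fluorescence measurement.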

A short description of assay [8]: qHTS assay to identify small molecule agonists of the RXR signaling pathway - cell viability counter screen (AID 1159529).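 Note: HEK 293T cells carrying an RXR-alpha UAS beta-lactamase reporter; nearly all actives have a fitted effect of over 50% in size.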 In short, it runs like this:
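In this parallel viability measure, GeneBLAzer RXR-alpha HEK 293T cells (2% charcoal-stripped FBS) were given a 5 hr preincubation, treated with compounds 16 hr at 37 C, and read by CellTiter-Glo luminescence.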

A short description of assay [9]: qHTS assay to identify small molecule antagonists of the retinoid acid receptor (RAR) signaling pathway - cell viability counter screen (AID 1159551). Note: nearly all actives have a fitted effect of over 35% in size. The gist of the method:
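Measured by luminescent ATP detection, viability reflects C3RL4 cells treated 6 h at 37 C with test chemicals in the presence of 1 uM (final) retinol.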

A short description of assay [10]: qHTS assay to identify small molecule antagonists of the retinoic acid receptor (RAR) signaling pathway (AID 1159552; note: nearly all actives have a fitted effect of over 50% in size). In short, it runs like this: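 C3RL4 RARE-luc cells, overnight plating; retinol 1 uM final added right after compound; 6 hr 37 C; luciferase read at 30 min RT.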
A short description of assay [11]: qHTS assay to identify small molecule agonists of the retinoic acid receptor (RAR) signaling pathway (AID 1159553). Conditions: C3RL4 RARE luciferase reporter, agonist, 6 h; activation: at 73.3 µM (top of the series) unless noted. The gist of the method:
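6 hr compound exposure (DMSO vehicle) of overnight-plated C3RL4 RARE-luc cells at 37 C; luminescence quantified after 30 min RT with luciferase reagent.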

Assay [12] in a line: qHTS assay to identify small molecule antagonists of the estrogen related receptor (ERR) signaling pathway from Tox21 library - cell viability counter screen (AID 1224834). Note: nearly all actives have a fitted effect of over 30% in size. Note: potency is the fitted concentration of half-maximal effect. The gist of the method: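 Seeded ERR cells were rested 6 h at 37 C/5% CO2 before compounds, positive and negative controls or DMSO were added. Incubation continued for 17.5 h, and viability was then quantified by CellTiter-Fluor fluorescence.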

Assay [13] is described as follows: qHTS assay to identify small molecule antagonists of the vitamin D receptor (VDR) signaling pathway - cell viability counter screen (AID 743225). Note: nearly all actives have a fitted effect of over 50% in size. In short, it runs like this:
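Parallel cytotoxicity test: VDR-UAS-bla HEK 293T, 3 nM (final) 1-alpha,25-dihydroxyvitamin D3 with test compound, 16 h, 37C. Endpoint is CellTiter-Glo luminescence in the same wells.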

The target of assay [14] is Nuclear receptor ROR-gamma (Homo sapiens) (UniProt P51449). As to the kind of experiment: qHTS assay to identify small molecule antagonists of the retinoid-related orphan receptor gamma (ROR-gamma) signaling pathway (AID 1159521). In short, it runs like this:
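Decreased RORE-driven luciferase luminescence indicates antagonism. Tet-on RORγ CHO cells received compound, then 1 uM final doxycycline 2 h later; signal read after 16 h incubation.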

Assay [15] is described as follows: qHTS assay to identify small molecule antagonists of the estrogen related receptor (ERR) signaling pathway - cell viability counter screen (AID 1224818). In short, it runs like this: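 Compounds dissolved in DMSO were applied to ERR cells seeded at 2,000 per well 6 h earlier. Cell viability followed 17.5 h later via 30-min CellTiter-Fluor fluorescence.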
The nature of assay [16]: qHTS assay to identify small molecule antagonists of the estrogen related receptor (ERR) signaling pathway (AID 1224819). In short, it runs like this: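 Compounds dissolved in DMSO were pin-transferred onto ERR cells that had been plated 6 h earlier, and cells were then incubated 18 h at 37 C; signal was luciferase luminescence via One-Glo.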
Assay [17] is described as follows: qHTS assay to identify small molecule agonists of the estrogen related receptor (ERR) signaling pathway (AID 1224820). The gist of the method:
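An ERR cell line provided by NTP was seeded at 2,000 cells per well and allowed to settle for 6 h before compounds in DMSO were added. After 18 h at 37 C, luciferase activity was measured by One-Glo luminescence.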

The subject of assay [18] is estrogen-related receptor alpha (ERRalpha) with PGC-1alpha coactivator, human. In words: qHTS assay to identify small molecule antagonists of the estrogen related receptor signaling pathway with the pleiotropic PPARgamma coactivator (PGC) (AID 1224821; calls by dose curve). In short, it runs like this: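 A PGC/ERR cell line supplied by NTP is seeded, allowed 6 h at 37 C, and treated with test compounds in DMSO for 18 h. Signal is then measured as luciferase luminescence using One-Glo.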

Assay [19] is described as follows: qHTS assay to identify small molecule antagonists of the estrogen related receptor signaling pathway with the pleiotropic PPARgamma coactivator (PGC) cell viability counter screen (AID 1224822). The gist of the method: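 Counter screen for cell viability: PGC/ERR cells, 6 h pre-incubation after plating, 17.5 h compound exposure at 37 C, fluorescence from CellTiter-Fluor after 30 min.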

Assay [20] is described as follows: qHTS assay to identify small molecule agonists of the estrogen related receptor signaling pathway with the pleiotropic PPARgamma coactivator (PGC) (AID 1224823). The gist of the method:
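Compounds dissolved in DMSO are added by pin tool to PGC/ERR cells that have settled for 6 h, and incubation continues 18 h at 37 C. Reporter output is measured as One-Glo luminescence.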

Retinoic acid receptor RXR-alpha (Homo sapiens), sequence (P19793 whole entry, looked up): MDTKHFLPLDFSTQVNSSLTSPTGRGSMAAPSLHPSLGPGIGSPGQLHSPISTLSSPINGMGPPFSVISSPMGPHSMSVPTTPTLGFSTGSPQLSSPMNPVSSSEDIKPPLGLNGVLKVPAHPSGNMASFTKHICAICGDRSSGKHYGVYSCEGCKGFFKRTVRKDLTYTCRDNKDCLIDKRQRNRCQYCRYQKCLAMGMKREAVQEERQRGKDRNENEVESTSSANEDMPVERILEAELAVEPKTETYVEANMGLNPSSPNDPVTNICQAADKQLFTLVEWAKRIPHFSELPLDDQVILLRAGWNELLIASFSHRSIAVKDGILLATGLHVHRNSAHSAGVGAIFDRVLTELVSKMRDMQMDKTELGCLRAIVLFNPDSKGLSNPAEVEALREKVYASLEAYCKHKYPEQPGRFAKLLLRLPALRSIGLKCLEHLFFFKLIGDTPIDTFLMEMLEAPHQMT

Consider `C=CCOC(=O)C(=C)C`, for which the Potency entry in assay [1], in assay [2], in [3], in assay [4], in [5] and in [6] was “inactive” throughout. In addition, the Potency entry in assay [7], in assay [8], in assay [9], in assay [10], in [11] and in assay [12] was “inactive” in each case.

As for `C=C[C@H]1CN2CC[C@H]1C[C@H]2[C@H](O)c1ccnc2ccc(OC)cc12`, the Potency result in [1], in assay [2], in [3], in assay [4], in [5] and in [6] was “inactive” in each case. In addition, the Potency entry in [7], in [8], in [9] and in assay [12] was “inactive” throughout.

Regarding `C/C=C/C(=O)N(CC)c1ccccc1C`, the Potency entry in [13], in assay [1], in assay [2], in assay [3], in assay [4] and in assay [5] was “inactive” throughout. The Potency entry in [6], in assay [7], in assay [8], in assay [9], in assay [10] and in assay [11] was “inactive” throughout. Also, the Potency result in assay [12] is “inactive”.

As to `CC1(C)OC(=O)NC1=O`, the Potency result in [13], in assay [1], in assay [2], in [3], in [4] and in assay [5] was “inactive” in each case. The Potency entry in assay [6], in [7], in assay [8] and in [12] was “inactive” each time.

For the compound `COC(=O)C(C)Oc1ccc(Oc2ncc(C(F)(F)F)cc2Cl)cc1` (centres undefined), the Potency result in assay [13], in assay [1], in assay [2], in assay [3], in assay [4] and in [14] was “inactive” throughout. The Potency entry in assay [5], in [6], in assay [8], in [9] and in assay [12] was “inactive” in each case.

On to `O=C(O)CCCC(=O)O`, for which the Potency result in [13], in assay [1], in assay [2], in [3], in assay [4] and in assay [5] was “inactive” throughout. In addition, the Potency entry in assay [6], in assay [7], in [8], in assay [9], in [10] and in assay [11] was “inactive” in each case. The Potency result in assay [12] is “inactive”.

On to `CCCCCCC(C)O` (centres undefined), for which the Potency entry in [13], in [1], in assay [2], in assay [3], in assay [4] and in assay [14] was “inactive” throughout. In addition, the Potency entry in assay [5], in assay [6], in assay [8], in assay [9] and in assay [12] was “inactive” in each case. The Potency in assay [7] was 17.7 µM (active) and inactive.

As for `COc1cc([C@H]2Oc3cc([C@H]4Oc5cc(O)cc(O)c5C(=O)[C@@H]4O)ccc3O[C@@H]2CO)ccc1O`, the Potency entry in assay [13], in assay [1], in assay [2], in assay [3], in assay [4] and in assay [5] was “inactive” throughout. Moreover, the Potency entry in assay [6], in assay [7] and in [8] was “inactive” each time. Besides, the Potency in [12] is 48.4 µM (active) and inactive.

Consider `C[C@]12C=CC(=O)C=C1CC[C@H]1[C@@H]3C[C@@H](O)[C@](O)(C(=O)CO)[C@@]3(C)C[C@H](O)[C@@]12F`, for which the Potency result in [1], in [2], in assay [3], in assay [4], in assay [5] and in assay [6] was “inactive” each time. The Potency result in assay [7], in assay [8], in assay [9] and in assay [12] was “inactive” in each case. Moreover, the compound was called inactive in [15], in assay [16], in assay [17], in [18], in assay [19] and in assay [20].

Consider `COC(=O)CC(=O)OC`, for which the Potency result in [13], in assay [1], in assay [2], in assay [3], in assay [4] and in assay [5] was “inactive” in each case. The Potency result in assay [6], in [7], in [8], in [10], in [11] and in assay [12] was “inactive” in each case.
